This is a sample that favours compounds with a hit; in the whole collection about 2.5% have one here.
POLB inh = DNA polymerase beta (human) inhibition; P06746; Pol beta primer extension/strand displacement, fluorescence kinetic; Potency, µM (series often up to 114 µM), actives largely listed as inhibitors; 1.3% of 340,000 active
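Reaction started by 50 nM substrate onto compound-treated Pol beta (10 nM, 15 min preincubation, room temperature); plates read at 0 min and 10 min. Normalized concentration-effect data fitted by four-parameter Hill equation.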
L3MBTL1 block = blocks human L3MBTL1; Q9Y468; AlphaScreen L3MBTL1–H3K9me1 peptide binding; Potency, µM (titrated, usually from 57.1 µM), usual class: inhibitors; 0.66% of 230,000 active; note: nearly all actives have a fitted effect of over 60% in size
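AlphaScreen proximity signal between nickel-chelate acceptor and streptavidin donor beads (final 10 ug/mL) reports binding of 50 nM L3MBTL1 to 75 nM biotin-H3 K9me1 peptide; complex incubated with compounds 30 min at room temperature; cefsulodin titration as control.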
Pol eta inh = blocks human DNA polymerase eta activity. Q9Y253. recombinant Pol eta, fluorescent DNA replication assay. Potency, µM (top dose mostly 114 µM), most hits filed as inhibitors. 1.2% of 390,000 active
Target sequence (Q9Y253 whole entry, looked up): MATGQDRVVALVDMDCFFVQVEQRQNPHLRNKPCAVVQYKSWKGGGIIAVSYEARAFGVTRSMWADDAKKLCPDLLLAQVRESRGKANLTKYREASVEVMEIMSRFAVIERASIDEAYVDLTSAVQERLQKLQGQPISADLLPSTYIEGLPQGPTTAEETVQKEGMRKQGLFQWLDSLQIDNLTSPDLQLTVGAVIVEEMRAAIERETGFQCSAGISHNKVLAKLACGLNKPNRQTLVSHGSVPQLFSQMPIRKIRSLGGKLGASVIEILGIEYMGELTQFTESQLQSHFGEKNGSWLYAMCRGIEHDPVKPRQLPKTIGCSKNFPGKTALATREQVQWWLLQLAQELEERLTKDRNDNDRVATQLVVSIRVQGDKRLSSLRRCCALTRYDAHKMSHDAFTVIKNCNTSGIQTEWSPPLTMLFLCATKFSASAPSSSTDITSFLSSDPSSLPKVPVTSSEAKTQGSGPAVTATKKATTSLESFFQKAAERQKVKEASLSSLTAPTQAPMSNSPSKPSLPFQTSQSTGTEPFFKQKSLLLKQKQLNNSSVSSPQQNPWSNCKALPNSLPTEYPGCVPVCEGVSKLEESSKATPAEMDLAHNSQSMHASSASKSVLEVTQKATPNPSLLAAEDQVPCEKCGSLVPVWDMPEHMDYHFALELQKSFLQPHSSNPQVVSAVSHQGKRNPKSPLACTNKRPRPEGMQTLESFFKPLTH
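Fluorescent replication assay: 50 nM final substrate added after a 15 min room-temperature compound preincubation with 10 nM enzyme. Signal taken at 0 min and again at 10 min.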
WRN inhibitor = blocks human WRN helicase; 0.46% of 360,000 active; WRN helicase unwinding, fluorescent forked duplex, kinetic; Q14191; Potency, µM (series often up to 114 µM), hits mostly inhibitors; note: nearly all actives have a fitted effect of over 55% in size
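Kinetic fluorescence helicase assay: unwinding of a quenched forked DNA duplex (100 nM final) with 2 mM ATP final raises red fluorescence (525/598 nm). Compounds sat 15 min at room temperature with 20 nM WRN beforehand.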
Pol iota inh = DNA polymerase iota (human) inhibition; Pol iota fluorescent replication assay, 10 min; Potency, µM (top dose mostly 115 µM), most hits filed as inhibitors; 1% of 390,000 active
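Fluorescent replication assay read twice, at 0 min and 10 min after adding 50 nM (final) substrate. Enzyme (10 nM) and compounds were first incubated 15 min at room temperature; enzyme-free buffer wells were negative controls.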
Pol kappa inh = DNA polymerase kappa (human) inhibition; Q9UBT6; purified Pol kappa, fluorescent DNA synthesis assay, 10 min; Potency, µM (doses to about 107 µM), hits mostly inhibitors; 0.53% of 400,000 active
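10 nM Pol kappa preincubated 15 min at room temperature with compounds, then reaction started with substrate at 50 nM final. Fluorescence read kinetically at 0 and 10 min; buffer-only wells served as negative control.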
A number is an active result; [ ] = dose if it differs, or a comment. Calls come from the whole dose curve; as a rule, active = well fitted curve in the direction sought with a large enough effect; inconclusive = small, poorly fitted or top-dose-only effect, or another doubt; inactive = no such curve, though single readings can be large; an effect the other way counts as inactive or inconclusive.

How did CC(=O)c1ccc(NC(=O)c2noc3c2CSc2ccccc2-3)cc1 do in these assays?
POLB inh: inactive; Pol eta inh: inactive; Pol iota inh: inactive; Pol kappa inh: inactive

Results for O=C(CSc1nc2ccccc2o1)N/N=C/c1ccccc1 ?
POLB inh: inactive; L3MBTL1 block: inactive; Pol eta inh: inactive; WRN inhibitor: inactive; Pol iota inh: inactive; Pol kappa inh: inactive

How did CN(C)c1ccc(C(=O)OCC(=O)Nc2ccc(S(N)(=O)=O)cc2)cc1 do in these assays?
POLB inh: inconclusive; L3MBTL1 block: inactive; Pol eta inh: inconclusive; WRN inhibitor: 45µM; Pol iota inh: inconclusive; Pol kappa inh: 50µM

Results for C#CCOCCOCCOCCNc1nc(N2CCN(C(=O)CCCCCCCCCCNC(=O)[C@H](CCCCN)n3cc(C[C@@H](C)CC)nn3)CC2)nc(N2CCN(C(=O)CCCCCCCCCCNC(=O)[C@H](CCCCN)n3cc(C[C@@H](C)CC)nn3)CC2)n1 ?
Pol eta inh: 79.4µM; WRN inhibitor: 50.1µM; Pol iota inh: inactive; Pol kappa inh: inactive

Results for CCN(CC)C(=O)c1ccc2c(c1)N(Cc1ccc(C(F)(F)F)cc1)C(=O)c1ccccc1S2 ?
POLB inh: inactive; Pol eta inh: inactive; Pol iota inh: inactive; Pol kappa inh: inactive

What do the screens show for `CN(CCO)c1ccc(C=NNc2ccc([N+](=O)[O-])cc2S(=O)(=O)Nc2ccccc2C(=O)O)cc1`?
L3MBTL1 block: inconclusive; Pol eta inh: inconclusive; WRN inhibitor: 45µM; Pol iota inh: inconclusive; Pol kappa inh: inactive

Results for Cc1nnc(SCC(=O)Nc2nnc(SCc3cccc(Br)c3)s2)s1 ?
POLB inh: inactive; L3MBTL1 block: inactive; Pol eta inh: inactive; WRN inhibitor: inactive; Pol iota inh: inactive; Pol kappa inh: inactive

Results for CCOc1ccc(CCNC(=O)c2cc3cc4cc(OC)ccc4nc3s2)cc1OCC ?
POLB inh: 14µM; Pol eta inh: inactive; Pol iota inh: inactive; Pol kappa inh: inactive

Results for CCC(=O)Nc1cccc(C(=O)/C=C/c2ccccc2)c1 ?
POLB inh: inactive; L3MBTL1 block: inactive; Pol eta inh: inconclusive; WRN inhibitor: inactive; Pol iota inh: inconclusive; Pol kappa inh: inactive

How did Cc1ccccc1OCC(=O)NCC(=O)N/N=C/c1ccc(Br)o1 do in these assays?
POLB inh: inconclusive; L3MBTL1 block: inactive; Pol eta inh: 25.1µM; WRN inhibitor: inactive; Pol iota inh: inactive; Pol kappa inh: inactive

Results for Cc1cc2nc(-c3cccnc3SCC(=O)NCc3ccco3)[nH]c2cc1C ?
POLB inh: 50µM; L3MBTL1 block: inconclusive; Pol eta inh: inactive; WRN inhibitor: inactive; Pol iota inh: inactive; Pol kappa inh: inactive

What do the screens show for `COc1ccc(S(=O)(=O)N2CCCN(Cc3cccc(F)c3)CC2)cc1`?
POLB inh: inactive; L3MBTL1 block: inactive; Pol eta inh: inactive; WRN inhibitor: inactive; Pol iota inh: inactive; Pol kappa inh: inactive

What do the screens show for `COC(=O)C1=C(C)N(c2ccc(C)c(C)c2)/C(=C/c2ccco2)C1=O`?
POLB inh: 22.4µM; Pol eta inh: inactive; WRN inhibitor: inconclusive; Pol iota inh: inconclusive; Pol kappa inh: inactive

How did COc1ccccc1CN(Cc1cc2cc3c(cc2[nH]c1=O)OCCO3)Cc1nnnn1Cc1ccco1 do in these assays?
POLB inh: 14.1µM; L3MBTL1 block: inactive; Pol eta inh: 31.6µM; WRN inhibitor: inactive; Pol iota inh: inconclusive; Pol kappa inh: inconclusive

Results for Cc1ccccc1NC1=C/C(=N\S(=O)(=O)c2cccs2)c2ccccc2C1=O ?
POLB inh: inactive; Pol eta inh: 11.2µM; WRN inhibitor: inactive; Pol iota inh: 3.16µM; Pol kappa inh: inactive

How did COc1ccc(/C(O)=C2/C(=O)C(=O)N(CCN(C)C)C2c2ccc(F)cc2)cc1Cl (stereo not drawn) do in these assays?
POLB inh: inactive; L3MBTL1 block: inactive; Pol eta inh: inactive; WRN inhibitor: inactive; Pol iota inh: inactive; Pol kappa inh: inactive

How did O=Cc1cccn1-c1c(C(=O)O)cnn1-c1ccccc1 do in these assays?
POLB inh: inactive; Pol eta inh: inactive; WRN inhibitor: inactive; Pol iota inh: inactive; Pol kappa inh: inactive

What do the screens show for `OCc1ccccc1SSc1ccccc1CO`?
Pol eta inh: inactive; WRN inhibitor: 14.1µM; Pol iota inh: inconclusive; Pol kappa inh: inactive

What do the screens show for `Cc1ccc(C(c2c(O)nc3n(c2=O)CCS3)c2c(O)nc3n(c2=O)CCS3)cc1`?
POLB inh: inactive; L3MBTL1 block: inactive; Pol eta inh: inactive; WRN inhibitor: inconclusive; Pol iota inh: inconclusive; Pol kappa inh: inactive
